Assay results: PubChem BioAssay (EPA / NIEHS)
Results filed as inconclusive are left out. The source made the active and inactive calls. How the source made its calls, unless noted: active means hit-call score of the fitted dose curve at least 0.9, where 1 is the maximum; inactive means score below 0.9.

Columns and labels:
[1] = CCTE_Harrill_HTTr_Viability_MCF7: CCTE's 6-hour Cell Viability Assessment for the High-Throughput Transcriptomics (HTTr) Platform, in MCF-7 cells cultured in DMEM + 10% fetal bovine serum, Harrill Lab (AID 2284010)
In short: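 Eight-point concentration series, six-hour exposure. Propidium iodide exclusion imaged to assess membrane integrity as a cytotoxicity readout; bidirectional fitting was done with DMSO as negative control and activity baseline.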

[2] = CCTE_Harrill_HTTr_Apoptosis_MCF7: CCTE's 6-hour Apoptosis Assessment for the High-Throughput Transcriptomics (HTTr) Platform, in MCF-7 cells cultured in DMEM + 10% fetal bovine serum, Harrill Lab (AID 2284011)
In short: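 Read-out: CellEvent Caspase 3/7 Green signal by high content imaging, gain-of-signal indicating apoptosis. MCF-7 cells, DMEM + 10% FBS, eight-point dilution series, 6 h exposure. Curves fitted bidirectionally relative to DMSO negative control.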

[3] = CCTE_Harrill_HTTr_CellCount_MCF7: CCTE's Cell Proliferation Assessment for the High-Throughput Transcriptomics (HTTr) Platform, Harrill Lab (AID 2284012; active means hit-call score of the fitted dose curve at least 0.9, where 1 is the maximum;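 further: count of Hoechst-stained nuclei per well by high-content imaging in MCF-7 cells; cells exposed to compound for six hours; intended direction is loss of nuclei count meaning fewer cells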)
In short: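 For this full-screen endpoint, MCF-7 cultures received eight compound dilutions for six hours. Well nuclei counts from Hoechst imaging were analyzed relative to DMSO.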

[4] = CCTE_Shafer_MEA_acute_burst_duration_mean: CCTE's Neural Acute Assay for Mean Burst Duration, Shafer Lab (AID 2284014);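 further: hits are decreases in mean burst duration relative to DMSO controls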
In short: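 Acute exposure of mature rat cortical networks (DIV 13 or 15) grown on microelectrode arrays to 0.03-40 uM compound. Mean burst duration compared with the 40-min pre-dose baseline over a 40-min post-dose recording at 37 C.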

[5] = CCTE_Shafer_MEA_acute_per_burst_spike_number_mean: CCTE's Neural Acute Assay for Average Number of Spikes Per Burst, Shafer Lab (AID 2284015);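 further: hits are decreases in mean spikes per burst versus baseline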
In short: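 Percent change in mean spikes per single-electrode burst is compared between a 40 min baseline and a 40 min recording with compound (0.03-40 uM). Cultures were rat cortical neurons on MEA plates at DIV 13 or 15, recorded at 37 C, with DMSO as the negative control.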

[6] = CCTE_Shafer_MEA_acute_interburst_interval_mean: CCTE's Neural Acute Assay for Mean Interburst Interval, Shafer Lab (AID 2284016);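 further: percent change of mean interburst interval versus each well's own pre-dose baseline; curves fitted for decrease in interburst interval relative to DMSO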
In short: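 Percent change in mean single-electrode interburst interval was calculated per well from 40 min recordings before and after compound (0.03-40 uM). Recordings were made at 37 C on rat cortical cultures at DIV 13 or 15, with spikes detected at 8x rms threshold.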

[7] = CCTE_Shafer_MEA_acute_burst_percentage_mean: CCTE's Neural Acute Assay for Percentage of Spikes in a Burst, Shafer Lab (AID 2284017);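 on AC50: curve fitted for loss of signal so potency reflects decreased burst percentage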
In short: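 Well-level mean burst percentage from a 40-min recording after compound (0.03-40 uM) expressed as percent change from a 40-min baseline at 37C. Cultures: primary rat cortical neurons on MEA, dosed on DIV 13 or 15; fitted downward relative to DMSO.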

[8] = CCTE_Shafer_MEA_acute_burst_percentage_std: CCTE's Neural Acute Assay for Standard Deviation of Burst Percentage, Shafer Lab (AID 2284018);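 further: fitted in the negative direction so actives lower burst percentage SD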
In short: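 Primary rat cortical neurons on 16-electrode MEA wells were recorded 40 min at baseline (DIV 13 or 15), then 40 min after compound (0.03-40 uM), at 37 C. Well value is SD across electrodes of spikes-in-bursts/total spikes; endpoint is percent change, DMSO-referenced.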

[9] = CCTE_Shafer_MEA_acute_per_network_burst_spike_number_mean: CCTE's Neural Acute Assay for Average Number of Spikes in a Network Burst, Shafer Lab (AID 2284019);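 on AC50: curve fitted for loss of signal so actives reduce spikes per network burst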
In short: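 Acute exposure of rat primary cortical networks (DIV 13/15) on MEAs; adaptive spike detection at 8x rms noise, 37 C. Percent change in spikes per network burst after 40 min with compound (0.03-40 uM), negative direction vs DMSO.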

[10] = CCTE_Shafer_MEA_acute_per_network_burst_spike_number_std: CCTE's Neural Acute Assay for Standard Deviation of Number of Spikes in a Network Burst, Shafer Lab (AID 2284020);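 further: fitted for decrease in spike-number SD versus DMSO so actives lower it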
In short: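 Acute MEA exposure, rat cortical neurons, 0.03-40 uM. Per-well % change versus own baseline; DMSO as negative control.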

Measured: AC50

CC1(C)CN=C(NN=C(/C=C/c2ccc(C(F)(F)F)cc2)/C=C/c2ccc(C(F)(F)F)cc2)NC1
inactive: [1] | [2] | [3]

OCC1CO1 (configuration not stated)
inactive: [1] | [2]

Cc1ccc2c(c1N)C(=O)c1ccccc1C2=O
inactive: [1] | [2]

c1ccc(OP(Oc2ccccc2)Oc2ccccc2)cc1
inactive: [1]

CCOc1ccc(C(C)(C)COCc2cccc(Oc3ccccc3)c2)cc1
active: [6] 23.1 µM | [7] 25.4 µM
inactive: all other assays above

Cc1ccc(N)cc1N
inactive: all assays above

Nc1ccc(Cl)cc1
inactive: [1] | [2]

Nc1cc2c3c(c1)C(c1ccccc1)=N[C@@H](NC(=O)c1cccnc1)C(=O)N3CC2
inactive: [1]

O=P(OCC(Br)CBr)(OCC(Br)CBr)OCC(Br)CBr (configuration not stated)
inactive: [1] | [2] | [3]

O=[N+]([O-])c1ccc(Cl)c(Cl)c1
inactive: [1] | [2] | [3]

CO/N=C(/C(=O)OC)c1ccccc1COc1ccccc1C
inactive: [1]

CN(C)C(=O)Cl
inactive: [1]

CCNc1nc(Cl)nc(NC(C)(C)C)n1
inactive: [1] | [2]

CCCCC(CC)COP(=O)(Oc1ccccc1)Oc1ccccc1 (configuration not stated)
active: [7] 23.7 µM | [8] 15 µM
inactive: all other assays above

CCCCN(CCCC)SN(C)C(=O)Oc1cccc2c1OC(C)(C)C2
inactive: [1]

CSC(C)(C)C=NO
inactive: [1] | [2] | [3]

CCCCOCCOP(=O)(OCCOCCCC)OCCOCCCC
inactive: [1] | [2]

O=P(Oc1ccccc1)(Oc1ccccc1)Oc1ccccc1
inactive: [1]

CCCCOCC1CO1 (configuration not stated)
inactive: [1] | [2] | [3]

CCOP(=S)(OCC)SCSc1ccc(Cl)cc1
inactive: [1] | [2]

ClC(Cl)=C(c1ccc(Cl)cc1)c1ccccc1Cl
inactive: [1]

Clc1ccc(Oc2ccccc2)cc1
inactive: [1]

Cc1ccc(O)cc1C
inactive: [1] | [2] | [3]

O=P1(N(CCCl)CCCl)NCCCO1 (configuration not stated)
inactive: [1] | [2] | [3]

FC(F)(F)c1ccc(Cl)cc1
inactive: [1] | [2]

c1cc2c3c(cccc3c1)CC2
inactive: [1] | [2] | [3]

Cc1ccc([N+](=O)[O-])cc1C
inactive: [1]

CCOC(=O)c1ccccc1C(=O)OCC
inactive: [1] | [2] | [3]

Nc1ccc(Sc2ccc(N)cc2)cc1
inactive: [1] | [2]

c1nc[nH]n1
inactive: [1] | [2]

CCCCN(CCCC)N=O
inactive: [1] | [2] | [3]

CCCN(CCC)c1c([N+](=O)[O-])cc(C(C)C)cc1[N+](=O)[O-]
inactive: [1] | [2] | [3]

ClC(Cl)c1ccccc1
inactive: [1]

CCN(CC)c1ccccc1
inactive: [1] | [2] | [3]

CCCCCCCc1ccc(O)cc1
inactive: [1]

O=S(=O)(c1ccc(O)cc1)c1ccc(O)cc1
inactive: [1]

CC(Cl)(Cl)C(=O)O
not listed: [2]
inactive: all other assays above

CC(C)(C)c1ccc(O)cc1
inactive: [1] | [3]

O=C(O)C(Cl)Cl
inactive: [1] | [3]

Nc1ccc([N+](=O)[O-])cc1Cl
inactive: [1] | [3]

CCOP(=S)(OCC)SCSCC
inactive: [1] | [3]

CC(Cc1ccc(OCC(=O)O)cc1)NCC(O)c1csc(C(F)(F)F)n1 (configuration not stated)
inactive: [1] | [3]

CC(C)(C)c1ccccc1OP(=O)(Oc1ccccc1)Oc1ccccc1
active: [5] 7.23 µM | [7] 6.79 µM | [8] 5 µM | [10] 5 µM
inactive: [4] | [6] | [9]

c1ccc2c(c1)Nc1ccccc1S2
active: [4] 34.9 µM | [6] 4.14 µM | [7] 25.8 µM | [10] 27.3 µM
inactive: all other assays above

CCC(C)(C)c1ccc(O)cc1
inactive: [4] | [5] | [8] | [9]
active: [6] 0.0877 µM | [7] 9.06 µM | [10] 8.27 µM

CCOP(=S)(S)OCC
inactive: [1] | [3]

Cc1c([N+](=O)[O-])cc2c(c1[N+](=O)[O-])C(C)(C)CC2(C)C
inactive: [1] | [3]

CCOP(=S)(Oc1ccc([N+](=O)[O-])cc1)c1ccccc1 (configuration not stated)
inactive: all assays above

ClC1=C(Cl)C2(Cl)C3C(Cl)C(Cl)CC3C1(Cl)C2(Cl)Cl (configuration not stated)
active: [7] 0.29 µM | [9] 0.309 µM
not listed: [2]
inactive: all other assays above

O=C(O)C1C(C(=O)O)C2(Cl)C(Cl)=C(Cl)C1(Cl)C2(Cl)Cl (configuration not stated)
not listed: [2]
inactive: all other assays above

O=NN1CCCC1
inactive: [1] | [3]

COP(=O)(O)OC
inactive: [1] | [3]

O=C(O)CF
inactive: [1] | [3]

CCCCN(CC)C(=O)SCCC
inactive: [1] | [3]

O=[N+]([O-])c1ccccc1
inactive: [1] | [3]

c1ccc2c(c1)sc1ccccc12
inactive: [1] | [3]

CC(C)(C)OOC(C)(C)C
inactive: [1] | [3]

CCCCC(CC)COC(=O)c1c(Br)c(Br)c(Br)c(Br)c1C(=O)OCC(CC)CCCC (configuration not stated)
inactive: [1] | [3]

CCC1(c2ccccc2)C(=O)N=C(O)NC1=O (configuration not stated)
not listed: [2]
inactive: all other assays above

Nc1ccc2ccccc2c1
inactive: all assays above

Cc1cccc(N)c1
inactive: [1] | [3]

N#Cc1ccc(O)cc1
inactive: [1] | [3]

CCCCc1ccccc1
inactive: [1] | [3]

C/C(=N\NC(=O)Nc1cc(F)cc(F)c1)c1ncccc1C(=O)O
inactive: [1] | [3]

CC(C)(C)N(NC(=O)c1ccc(Cl)cc1)C(=O)c1ccccc1
inactive: [1] | [3]

COCCOCCO
not listed: [3]
inactive: all other assays above

[N-]=[N+]=[N-]
not listed: [2]
inactive: all other assays above

COP(=O)(CCC(=O)NCO)OC
active: [5] 0.145 µM
not listed: [1] | [2] | [3]
inactive: all other assays above

CCOS(=O)(=O)OCC
inactive: [1] | [3]

CCOP(=S)(NC(C)C)Oc1ccccc1C(=O)OC(C)C (configuration not stated)
inactive: [1] | [3]

ClC(Cl)(Cl)c1ccccc1
inactive: all assays above

CC(O)C#N (configuration not stated)
inactive: [1] | [3]
